# Laboratory results as given in PubChem BioAssay (NCATS).
# Results filed as inconclusive are left out. A call without a number means that no potency is given here. Activity calls are given as the source filed them. The call rests on the fitted dose curve; in most records, active means well fitted inhibition curve with a large enough effect; inconclusive means small, poorly fitted or top-dose-only effect; inactive means flat fitted curve, though single readings scatter.
# Experiment: BET inhibitor-based combinations targeting novel dependencies in MECOM-rearranged (r) AML: AML-194 cell line (AID 2202237; further: nearly all actives have a fitted effect of over 40% in size)
# Details: AML-194 (MECOM-r AML) viability, CellTiter-Glo, 48 h; series mostly up to 46 µM
# Method in brief: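 A 48 hr incubation preceded viability reading by CellTiter-Glo, with 15 min room-temperature development. Dose series had 11 points; normalization used DMSO and empty wells; AUC was computed and mean-centered per line as Z-AUC.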
# Potency means the concentration at half of the fitted maximal effect.
row,Compound,Potency
1,Clc1cccc(C(c2ccc3nc[nH]c3c2)n2ccnc2)c1 (stereo unspecified),inactive
2,CC(C)(C)S(=O)(=O)c1ccc2nccc(Nc3n[nH]c4ccc(F)cc34)c2c1,inactive
3,COc1ccc(C(=O)N2CCN(C(=O)/C=C/c3ccc(Br)cc3)CC2)cc1,inactive
4,CCn1c(=O)c2c(nc(/C=C/c3ccc(OC)c(OC)c3)n2C)n(CC)c1=O,inactive
5,Cc1c(C(=O)Nc2ccc(Oc3ccnc4[nH]cc(-c5ccccc5)c34)c(F)c2)c(=O)n(-c2ccc(F)cc2)n1C,1.66 µM (active)
6,C=C1CCC[C@]2(C)C=C3OC(=O)C(C)=C3C[C@@H]12,inactive
7,Cc1ccc2cc(-c3c(C)ccc(C(=O)c4c(-c5ccccc5)n(C)n(-c5ccccc5)c4=O)c3N)ccc2n1,inactive
8,NC1=N[C@@]2(c3cc(NC(=O)c4ccc(F)cn4)ccc3F)COC[C@H]2CS1,inactive
9,Nc1nc(OC(c2ccc(-c3cccc(F)c3)cc2)C(F)(F)F)cc(-c2ccc(C[C@@H](N)C(=O)O)cc2)n1 (stereo partly specified),inactive
10,FC(F)(F)c1ccc(CNc2ccc(Cc3c[nH]c4ncc(Cl)cc34)cn2)cn1,inactive
11,CC1=C(/C=C/C(C)=C/C=C/C(C)=C/C=C/C=C(C)/C=C/C=C(C)/C=C/C2=C(C)CCCC2(C)C)C(C)(C)CCC1,inactive
12,C=CC[C@@H]1/C=C(\C)C[C@H](C)C[C@H](OC)[C@H]2O[C@@](O)(C(=O)C(=O)N3CCCC[C@H]3C(=O)O[C@H](/C(C)=C/[C@@H]3CC[C@@H](O)[C@H](OC)C3)[C@H](C)[C@@H](O)CC1=O)[C@H](C)C[C@@H]2OC,20.9 µM (active)
13,C=CC(=O)Nc1cc(N2CCN(CC)CC2)ccc1Nc1cc(N(C)C(=O)Nc2c(Cl)c(OC)cc(OC)c2Cl)ncn1,inactive
14,C[C@H](Nc1nc(N[C@H](C)C(F)(F)F)nc(-c2cccc(Cl)n2)n1)C(F)(F)F,inactive
15,Cc1cc(Nc2cc(N)ncn2)c(=O)n2c1C(=O)NC21CCCCC1,inactive
16,O=C(Nc1nccs1)C(c1cc(F)ccc1O)N1Cc2ccccc2C1=O (stereo unspecified),inactive
17,CN(CCOc1ccc(-c2ccc3c(c2)OCO3)cc1C(C)(C)C)CC(=O)O,inactive
18,C[C@H]1CN(C2COC2)CCN1c1ccc(Nc2cc(-c3ccnc(N4CCn5c(cc6c5CC(C)(C)C6)C4=O)c3CO)cn(C)c2=O)nc1,inactive
19,O=C(NO)c1cnc(NC2(c3ccccc3)CC2)nc1,8.33 µM (active)
20,COc1cc(OC)c(NC(=O)Nc2cc(C)on2)cc1Cl,inactive
21,O=C1OC(COc2ccccc2[N+](=O)[O-])CC1Cc1ccccc1 (stereo unspecified),inactive
22,O=C(O)CCC=CCC[C@@H]1[C@H](N2CCCCC2)[C@@H](O)C[C@@H]1OCc1ccc(-c2ccccc2)cc1,inactive
23,CC(C)=CCC/C(C)=C/CC/C(C)=C/CSc1ccccc1C(=O)O,inactive
24,CCC[C@H](Nc1nc(-c2ccc(NC(=O)NCC)c(OC)c2)ncc1C)c1cccnc1,0.105 µM (active)
25,CN(C)c1ccccc1CN1CCCN(Cc2ccccc2N(C)C)C1c1ccncc1,inactive
26,O=C1NC(=O)/C(=C\c2ccc(-c3ccc(F)cc3)o2)S1,inactive
